{"source": "paper PMC11006913", "test_in_all_cases": "PBM; 200 nM protein, PBS", "conditions_in_all_cases": "dsDNA, one strand shown", "key": {"VENTX [1]": {"target": "T1, VENTX (Homo sapiens, UniProt O95231 78-163, R121Q)", "T1 sequence": "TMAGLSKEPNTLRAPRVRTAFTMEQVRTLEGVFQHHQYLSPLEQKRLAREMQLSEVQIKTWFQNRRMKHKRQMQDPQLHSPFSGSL"}, "SIX6 [2]": {"target": "T2, SIX6 (Homo sapiens, UniProt O95475 114-200, L167I)", "T2 sequence": "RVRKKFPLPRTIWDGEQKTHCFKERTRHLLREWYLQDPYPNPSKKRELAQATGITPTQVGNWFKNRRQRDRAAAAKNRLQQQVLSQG"}, "VENTX [3]": {"target": "T3, VENTX (Homo sapiens, UniProt O95231 78-163)", "T3 sequence": "T1 sequence with Q44R"}, "SIX6 [4]": {"target": "T4, SIX6 (Homo sapiens, UniProt O95475 114-200, L143V)", "T4 sequence": "T2 sequence with L30V, I54L"}, "SIX6 [5]": {"target": "T5, SIX6 (Homo sapiens, UniProt O95475 114-200, H141N)", "T5 sequence": "T2 sequence with H28N, I54L"}, "SIX6 [6]": {"target": "T6, SIX6 (Homo sapiens, UniProt O95475 114-200, T165P)", "T6 sequence": "T2 sequence with T52P, I54L"}, "VENTX [7]": {"target": "T7, VENTX (Homo sapiens, UniProt O95231 78-163, Y115F)", "T7 sequence": "T1 sequence with Y38F, Q44R"}, "SIX6 [8]": {"target": "T8, SIX6 (Homo sapiens, UniProt O95475 114-200, L167M)", "T8 sequence": "T2 sequence with I54M"}, "SIX6 [9]": {"target": "T9, SIX6 (Homo sapiens, UniProt O95475 114-200, L143M)", "T9 sequence": "T2 sequence with L30M, I54L"}, "SIX6 [10]": {"target": "T10, SIX6 (Homo sapiens, UniProt O95475 114-200, L143I)", "T10 sequence": "T2 sequence with L30I, I54L"}, "SIX6 [11]": {"target": "T11, SIX6 (Homo sapiens, UniProt O95475 114-200, T165G)", "T11 sequence": "T2 sequence with T52G, I54L"}, "SIX6 [12]": {"target": "T12, SIX6 (Homo sapiens, UniProt O95475 114-200, T139Q)", "T12 sequence": "T2 sequence with T26Q, I54L"}, "SIX6 [13]": {"target": "T13, SIX6 (Homo sapiens, UniProt O95475 114-200, T165A)", "T13 sequence": "T2 sequence with T52A, I54L"}, "SIX6 [14]": {"target": "T14, SIX6 (Homo sapiens, UniProt O95475 114-200, L167V)", "T14 sequence": "T2 sequence with I54V"}, "SIX6 [15]": {"target": "T15, SIX6 (Homo sapiens, UniProt O95475 114-200)", "T15 sequence": "T2 sequence with I54L"}, "VAX1 [16]": {"target": "VAX1 (Homo sapiens, UniProt Q5SQQ9 86-172)", "sequence (Q5SQQ9 86-172)": "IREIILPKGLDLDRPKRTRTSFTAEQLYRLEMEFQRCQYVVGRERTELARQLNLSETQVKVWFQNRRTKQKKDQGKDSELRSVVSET"}, "SIX6 [17]": {"target": "T16, SIX6 (Homo sapiens, UniProt O95475 114-200, T165I)", "T16 sequence": "T2 sequence with T52I, I54L"}, "VAX1 [18]": {"target": "VAX1 (Homo sapiens, UniProt Q5SQQ9 86-172, T142I)", "sequence (Q5SQQ9 86-172 T142I)": "as the sequence (Q5SQQ9 86-172) above, with T57I counted along it"}, "VAX1 [19]": {"target": "VAX1 (Homo sapiens, UniProt Q5SQQ9 86-172, K157R)", "sequence (Q5SQQ9 86-172 K157R)": "as the sequence (Q5SQQ9 86-172) above, with K72R counted along it"}, "HOXA4 [20]": {"target": "HOXA4 (Homo sapiens, UniProt Q00056 201-287, W262R)", "sequence (Q00056 201-287 W262R)": "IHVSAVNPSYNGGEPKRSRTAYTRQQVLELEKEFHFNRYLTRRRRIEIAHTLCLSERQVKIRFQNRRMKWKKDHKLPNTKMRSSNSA"}, "HOXC9 [21]": {"target": "HOXC9 (Homo sapiens, UniProt P31274 178-260, K195R)", "sequence (P31274 178-260 K195R)": "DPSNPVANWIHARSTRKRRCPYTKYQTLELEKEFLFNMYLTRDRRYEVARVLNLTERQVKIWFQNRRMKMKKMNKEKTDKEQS"}, "ALX4 [22]": {"target": "ALX4 (Homo sapiens, UniProt Q9H161 200-286)", "sequence (Q9H161 200-286)": "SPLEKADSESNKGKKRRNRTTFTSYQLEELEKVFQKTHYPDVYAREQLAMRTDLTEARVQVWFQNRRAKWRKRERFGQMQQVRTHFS"}, "ALX4 [23]": {"target": "ALX4 (Homo sapiens, UniProt Q9H161 200-286, Q225E)", "sequence (Q9H161 200-286 Q225E)": "as the sequence (Q9H161 200-286) above, with Q26E counted along it"}, "HOXA4 [24]": {"target": "HOXA4 (Homo sapiens, UniProt Q00056 201-287, R217L)", "sequence (Q00056 201-287 R217L)": "as the sequence (Q00056 201-287 W262R) above, with R17L, R62W counted along it"}, "HOXC9 [25]": {"target": "HOXC9 (Homo sapiens, UniProt P31274 178-260)", "sequence (P31274 178-260)": "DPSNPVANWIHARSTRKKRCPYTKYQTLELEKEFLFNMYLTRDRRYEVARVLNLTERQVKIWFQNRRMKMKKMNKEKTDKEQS"}, "NKX2-6 [26]": {"target": "T17, NKX2-6 (Homo sapiens, UniProt A6NCS4 118-204)", "T17 sequence": "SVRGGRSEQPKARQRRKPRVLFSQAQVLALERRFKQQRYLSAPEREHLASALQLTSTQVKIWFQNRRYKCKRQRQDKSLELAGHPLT"}, "HOXC9 [27]": {"target": "HOXC9 (Homo sapiens, UniProt P31274 178-260, R193K)", "sequence (P31274 178-260 R193K)": "as the sequence (P31274 178-260) above, with R16K counted along it"}, "HOXA4 [28]": {"target": "HOXA4 (Homo sapiens, UniProt Q00056 201-287)", "sequence (Q00056 201-287)": "as the sequence (Q00056 201-287 W262R) above, with R62W counted along it"}, "NKX2-6 [29]": {"target": "T18, NKX2-6 (Homo sapiens, UniProt A6NCS4 118-204, F151L)", "T18 sequence": "T17 sequence with F34L"}, "HOXC9 [30]": {"target": "HOXC9 (Homo sapiens, UniProt P31274 178-260, R222W)", "sequence (P31274 178-260 R222W)": "as the sequence (P31274 178-260) above, with R45W counted along it"}, "HOXA4 [31]": {"target": "HOXA4 (Homo sapiens, UniProt Q00056 201-287, W262F)", "sequence (Q00056 201-287 W262F)": "as the sequence (Q00056 201-287 W262R) above, with R62F counted along it"}}, "note": "Numbering of substitutions follows the chain as printed.", "data": [{"sequence": "CAAGGCCC", "values": [{"measurement": "binding signal", "setting": "VENTX [1]", "result": "7.94 upbm affinity estimate (log intensity, higher = more binding, comparable within an allelic series)"}, {"measurement": "binding signal", "setting": "SIX6 [2]", "result": "8.9 upbm affinity estimate (log intensity, higher = more binding, comparable within an allelic series)"}, {"measurement": "binding signal", "setting": "VENTX [3]", "result": "7.78 upbm affinity estimate (log intensity, higher = more binding, comparable within an allelic series)"}, {"measurement": "binding signal", "setting": "SIX6 [4]", "result": "8.85 upbm affinity estimate (log intensity, higher = more binding, comparable within an allelic series)"}, {"measurement": "binding signal", "setting": "SIX6 [5]", "result": "8.89 upbm affinity estimate (log intensity, higher = more binding, comparable within an allelic series)"}, {"measurement": "binding signal", "setting": "SIX6 [6]", "result": "8.97 upbm affinity estimate (log intensity, higher = more binding, comparable within an allelic series)"}, {"measurement": "binding signal", "setting": "VENTX [7]", "result": "7.82 upbm affinity estimate (log intensity, higher = more binding, comparable within an allelic series)"}, {"measurement": "binding signal", "setting": "SIX6 [8]", "result": "8.85 upbm affinity estimate (log intensity, higher = more binding, comparable within an allelic series)"}, {"measurement": "binding signal", "setting": "SIX6 [9]", "result": "8.93 upbm affinity estimate (log intensity, higher = more binding, comparable within an allelic series)"}, {"measurement": "binding signal", "setting": "SIX6 [10]", "result": "8.82 upbm affinity estimate (log intensity, higher = more binding, comparable within an allelic series)"}, {"measurement": "binding signal", "setting": "SIX6 [11]", "result": "8.95 upbm affinity estimate (log intensity, higher = more binding, comparable within an allelic series)"}, {"measurement": "binding signal", "setting": "SIX6 [12]", "result": "8.93 upbm affinity estimate (log intensity, higher = more binding, comparable within an allelic series)"}, {"measurement": "binding signal", "setting": "SIX6 [13]", "result": "8.92 upbm affinity estimate (log intensity, higher = more binding, comparable within an allelic series)"}, {"measurement": "binding signal", "setting": "SIX6 [14]", "result": "8.98 upbm affinity estimate (log intensity, higher = more binding, comparable within an allelic series)"}, {"measurement": "binding signal", "setting": "SIX6 [15]", "result": "8.89 upbm affinity estimate (log intensity, higher = more binding, comparable within an allelic series)"}, {"measurement": "binding signal", "setting": "VAX1 [16]", "result": "7.02 upbm affinity estimate (log intensity, higher = more binding, comparable within an allelic series)"}, {"measurement": "binding signal", "setting": "SIX6 [17]", "result": "8.88 upbm affinity estimate (log intensity, higher = more binding, comparable within an allelic series)"}, {"measurement": "binding signal", "setting": "VAX1 [18]", "result": "7.07 upbm affinity estimate (log intensity, higher = more binding, comparable within an allelic series)"}, {"measurement": "binding signal", "setting": "VAX1 [19]", "result": "6.96 upbm affinity estimate (log intensity, higher = more binding, comparable within an allelic series)"}]}, {"sequence": "CGGAGGGA", "values": [{"measurement": "binding signal", "setting": "VENTX [1]", "result": "8.11 upbm affinity estimate (log intensity, higher = more binding, comparable within an allelic series)"}, {"measurement": "binding signal", "setting": "HOXA4 [20]", "result": "9.84 upbm affinity estimate (log intensity, higher = more binding, comparable within an allelic series)"}, {"measurement": "binding signal", "setting": "HOXC9 [21]", "result": "9.42 upbm affinity estimate (log intensity, higher = more binding, comparable within an allelic series)"}, {"measurement": "binding signal", "setting": "VENTX [3]", "result": "7.97 upbm affinity estimate (log intensity, higher = more binding, comparable within an allelic series)"}, {"measurement": "binding signal", "setting": "ALX4 [22]", "result": "7.87 upbm affinity estimate (log intensity, higher = more binding, comparable within an allelic series)"}, {"measurement": "binding signal", "setting": "VENTX [7]", "result": "8.17 upbm affinity estimate (log intensity, higher = more binding, comparable within an allelic series)"}, {"measurement": "binding signal", "setting": "ALX4 [23]", "result": "8.03 upbm affinity estimate (log intensity, higher = more binding, comparable within an allelic series)"}, {"measurement": "binding signal", "setting": "HOXA4 [24]", "result": "9.72 upbm affinity estimate (log intensity, higher = more binding, comparable within an allelic series)"}, {"measurement": "binding signal", "setting": "HOXC9 [25]", "result": "9.45 upbm affinity estimate (log intensity, higher = more binding, comparable within an allelic series)"}, {"measurement": "binding signal", "setting": "NKX2-6 [26]", "result": "9.02 upbm affinity estimate (log intensity, higher = more binding, comparable within an allelic series)"}, {"measurement": "binding signal", "setting": "HOXC9 [27]", "result": "9.42 upbm affinity estimate (log intensity, higher = more binding, comparable within an allelic series)"}, {"measurement": "binding signal", "setting": "HOXA4 [28]", "result": "9.76 upbm affinity estimate (log intensity, higher = more binding, comparable within an allelic series)"}, {"measurement": "binding signal", "setting": "NKX2-6 [29]", "result": "9.3 upbm affinity estimate (log intensity, higher = more binding, comparable within an allelic series)"}, {"measurement": "binding signal", "setting": "HOXC9 [30]", "result": "9.69 upbm affinity estimate (log intensity, higher = more binding, comparable within an allelic series)"}, {"measurement": "binding signal", "setting": "HOXA4 [31]", "result": "9.79 upbm affinity estimate (log intensity, higher = more binding, comparable within an allelic series)"}]}]}
